# Test results reported in PubChem BioAssay (NCATS).
# Inconclusive results are not listed. Where a call stands in place of a potency, no number is given. Activity calls are given as the source filed them. Calls follow the shape of the dose curve; as a rule, active = well fitted cell-killing curve with a large enough effect; inconclusive = small, poorly fitted or top-dose-only effect, or effect the other way; inactive = no such curve, though single readings can be large or run the other way.
# Assay: Quantitative High-Throughput drug screen in 47 multiple myeloma cell lines against the NCATS MIPE library collection: PCM6_Riken cell viability assay (AID 1919870); also: nearly all actives have a fitted effect of over 30% in size
# Conditions: CellTiter-Glo ATP, 48 h; series mostly up to 45.8 µM
# Outline: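 Readout: median RLU from CellTiter-Glo after 5 min at room temperature. Preceding step was 48 h drug treatment of 500 cells/well at 37 °C, 5% CO2, with DMSO-only and media-only control wells.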
# Potency is read from the fitted curve at half-maximal effect.
row,SMILES,Potency
1,CC(=Cc1csc(C)n1)[C@@H]1C[C@H]2O[C@]2(C)CCC[C@H](C)[C@@H](O)[C@@H](C)C(=O)C(C)(C)[C@@H](O)CC(=O)O1,inactive
2,O=c1cccc2n1CC1CNC[C@H]2C1,20.9 µM (active)
3,Cc1c(N)nc([C@H](CC(N)=O)NC[C@@H](N)C(N)=O)nc1C(=O)N[C@H](C(=O)N[C@@H](C)[C@H](O)[C@@H](C)C(=O)N[C@@H](C(=O)NCCc1nc(-c2nc(C(=O)NCCC[S+](C)C)cs2)cs1)[C@@H](C)O)C(O[C@H]1O[C@H](CO)[C@H](O)[C@@H](O)[C@@H]1O[C@H]1O[C@H](CO)[C@@H](O)[C@H](OC(N)=O)[C@H]1O)c1cnc[nH]1 (some centres undefined),inactive
4,NC1CC1c1ccccc1 (centres undefined),inactive
5,CC(C)(O)C(=O)Nc1ccc([N+](=O)[O-])c(C(F)(F)F)c1,8.33 µM (active)
6,CCOC(=O)c1cncn1[C@H](C)c1ccccc1,inactive
7,CC(O)=C(C#N)C(=O)Nc1cc(Br)ccc1Br,1.32 µM (active)
8,CCN(CC)C(=O)c1ccc(C2=CC3(CCNCC3)Oc3cccc(O)c32)cc1,inactive
9,C[C@]12CC[C@@H]3[C@@H](CCC4=CC(=O)CC[C@@H]43)[C@@H]1CC[C@@H]2OC(=O)CCc1ccccc1,inactive
10,CCOP(=O)(OCC)C(C)NC(=O)N(CCCl)N=O (centres undefined),inactive
11,CCC(=O)OC1CCC2C3CCC4=CC(=O)CC[C@@]4(C)C3CC[C@]12C (some centres undefined),inactive
12,CC(=O)N(C)c1cccc(-c2ccnc3c(C(=O)c4cccs4)cnn23)c1,inactive
13,c1ccc(CCCN2CCN(CCOC(c3ccccc3)c3ccccc3)CC2)cc1,26.4 µM (active)
14,O=C(O)CNC(=O)c1c(O)c2ccccc2n(Cc2ccccc2)c1=O,inactive
15,CN(C)NC(=O)CCC(=O)O,20.9 µM (active)
16,CCOC(=O)c1c(C(C#N)=CN)c2ccc(Cl)c(Cl)c2n1C,inactive
17,CN(C)[C@@H]1C(=O)C(C(N)=O)=C(O)[C@@]2(O)C(=O)C3=C(O)c4c(O)cccc4[C@@](C)(O)[C@H]3[C@H](O)[C@@H]12,inactive
18,NC1=NC(=O)N2CC12 (centres undefined),8.33 µM (active)
19,COc1cc([C@@H]2c3cc4c(cc3[C@@H](O)C3COC(=O)C32)OCO4)cc(OC)c1O (some centres undefined),0.0469 µM (active)
20,CCCN1CCO[C@@H]2c3cc(O)ccc3OC[C@@H]21,inactive
21,CC[C@@H](C(N)=O)N1CCCC1=O,inactive
22,C#C[C@]1(O)C=C[C@@H]2[C@@H]3CCC4=CC(=O)CC[C@@H]4[C@H]3CC[C@@]21CC,inactive
23,C[C@]12CC[C@H](O)CC1=CC[C@H]1[C@H]3CCC(=O)[C@@]3(C)CC[C@@H]12,16.6 µM (active)
24,CC1(N2CCC(n3c([C@@H]4CCCNC4)nc4ccccc43)CC2)CCCCCCC1,14.8 µM (active)
25,CCNC(=O)CC1N=C(c2ccc(Cl)cc2)c2cc(OC)ccc2-n2c(C)nnc21 (centres undefined),23.5 µM (active)
26,C[C@@H]1CC[C@@]2(OC1)O[C@H]1C[C@H]3[C@@H]4CC=C5C[C@@H](O[C@@H]6O[C@H](CO)[C@@H](O[C@@H]7O[C@@H](C)[C@H](O)[C@@H](O)[C@@H]7O)[C@H](O)[C@@H]6O[C@@H]6O[C@@H](C)[C@H](O)[C@@H](O)[C@@H]6O)CC[C@]5(C)[C@@H]4CC[C@]3(C)[C@@H]1[C@H]2C,3.32 µM (active)
27,COc1ccc2c(c1)[C@]13CCCCC1C(C2)N(C)CC3 (some centres undefined),inactive
28,C[C@]12Cc3cn[nH]c3C[C@@H]1CC[C@@H]1[C@H]2CC[C@@]2(C)[C@H]1CC[C@]2(C)O,inactive
29,CC(C)[C@H]1C(=O)N[C@H](CO)Cc2c[nH]c3cccc(c23)N1C,0.264 µM (active)
